# Structures can show the parent of a compound that is named as a salt. The full ranking holds about 2,000 compounds; the median of “fractional viability relative to vehicle” is about 0.91, and the lowest 2% start at about 0.045. The entries come from a sample that favours the lowest values as a whole.
# Test system: TYKNU
# Assay: fractional viability relative to vehicle; TYKNU is a high-grade serous ovarian cancer line; higher = less growth inhibition
# Conditions: 72 h
# Method in brief: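 Drug treatment lasted 72 h, with cells grown at 37 °C in 5% CO2 in RPMI 1640 supplemented with 10% FBS. Beforehand, TYKNU control cells or their lentiCRISPRv2 knockout derivatives had been seeded at 500 cells per well into drug-stamped 384-well plates carrying a ~2100-compound library at 2 or 10 μM, in duplicate. Viability came from Cell Titer Glo luminescence, with averaged duplicate treatment wells normalised to duplicate control wells in the same plate position.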
# [1] = 2uM, genotype: DNM1L knockout (sgDNM1L #1)
# [2] = 2uM, genotype: sgCTRLA1 (non-targeting control)
# [3] = 10uM, genotype: DNM1L knockout (sgDNM1L #1)
# [4] = 10uM, genotype: sgCTRLA1 (non-targeting control)
Compound,fractional viability [1],fractional viability [2],fractional viability [3],fractional viability [4]
O=CN1CC/C(=C/c2ccc3c(c2)OCO3)C1=O,0.723,0.973,0.78,0.692
OC[C@H]1O[C@@H](OCCc2ccc(O)cc2)[C@H](O)[C@@H](O)[C@@H]1O [Salidroside],0.968,1.14,0.842,1.07
O=C(c1cc(Cc2n[nH]c(=O)c3ccccc23)ccc1F)N1CCN(C(=O)C2CC2)CC1,0.967,1.06,0.727,1.02
CCN1CCN(Cc2ccc(Nc3ncc(F)c(-c4cc(F)c5nc(C)n(C(C)C)c5c4)n3)nc2)CC1,0.289,0.473,0.0303,0.0236
C[N+](C)(C)C[C@H](O)CC(=O)[O-] [L-carnitine],1.12,1.14,0.8,1.07
Cc1nnc(C(=O)NC(C)(C)c2nc(C(=O)NCc3ccc(F)cc3)c(O)c(=O)n2C)o1 [Raltegravir (MK-0518)],0.979,1.07,0.879,1.06
CN(C)C(=S)NN=C(c1ccccn1)c1ccccn1,0.177,0.132,0.255,0.107
O=C(Nc1cccc(Cl)c1)c1ccccn1,1.06,1.05,0.971,1.12
Clc1ccc(NN=C(c2ccccc2)c2ccccn2)nc1,0.116,0.0468,0.0355,0.0108
CCC[S+]([O-])c1ccc2[nH]c(NC(=O)OC)nc2c1 (configuration not stated) [Albendazole Oxide],1.04,0.909,0.505,0.562
CC1(C)CC(=O)c2c(C(F)(F)F)nn(-c3ccc(C(N)=O)c(N[C@H]4CC[C@H](OC(=O)CN)CC4)c3)c2C1,0.976,1.16,0.981,1.09
CC[C@H](NC(=O)[C@H](C)NC)C(=O)N1C[C@@H](O)C[C@H]1Cc1c(-c2[nH]c3cc(F)ccc3c2C[C@@H]2C[C@H](O)CN2C(=O)[C@H](CC)NC(=O)[C@H](C)NC)[nH]c2cc(F)ccc12 [Birinapant],0.772,1.15,0.653,0.949
COc1ccc(-c2nc(N3CCOCC3)c3sc(CN(C)c4ncc(C(=O)NO)cn4)cc3n2)cn1,0.0583,0.0505,0.0565,0.0395
Cc1c(CN2CCN(C(=O)[C@H](C)O)CC2)sc2c(N3CCOCC3)nc(-c3cnc(N)nc3)nc12,0.214,0.238,0.175,0.15
CS(=O)(=O)N1CCN(Cc2cc3nc(-c4cccc5[nH]ncc45)nc(N4CCOCC4)c3s2)CC1,0.627,0.588,0.272,0.249
O=C(Nc1c(Cl)cncc1Cl)c1ccc(OC(F)F)c(OCC2CC2)c1 [Roflumilast],0.966,0.959,0.921,1
Cc1cc(C)c(S(=O)(=O)n2cc(C)cc2C)c(C)c1,0.788,0.862,0.757,0.765
CC(C)NC[C@H](O)COc1ccc(CCOCC2CC2)cc1 [Levobetaxolol HCl],1.13,1.21,0.846,1.27
C=CC(=O)Nc1cccc(Nc2nc(Nc3ccc(NC4CN(CCF)C4)cc3OC)ncc2C(F)(F)F)c1,0.67,0.752,0.164,0.154
C=CC(=O)Nc1cc(Nc2nccc(-c3cn(C)c4ccccc34)n2)c(OC)cc1N(C)CCN(C)C,0.614,0.895,0.0431,0.0512

Compound,fractional viability [1],fractional viability [2],fractional viability [3],fractional viability [4]
C=CC(=O)Nc1cc(Nc2nccc(-c3c[nH]c4ccccc34)n2)c(OC)cc1N(C)CCN(C)C,0.324,0.409,0.0466,0.0525
COc1nc(OCc2cccc(-c3ccccc3)c2C)ccc1CNCCNC(C)=O [PD-1/PD-L1 inhibitor 2],0.852,0.872,0.501,0.0875
O=C(/C=C\n1cnc(-c2cc(C(F)(F)F)cc(C(F)(F)F)c2)n1)NNc1ccccn1 [Verdinexor (KPT-335)],0.137,0.13,0.162,0.121
C[C@@H]1O[C@@H](O[C@H]2[C@H](Oc3cc(O)c4c(c3)O[C@H](c3ccc(O)cc3)CC4=O)O[C@H](CO)[C@@H](O)[C@@H]2O)[C@H](O)[C@H](O)[C@H]1O [Naringin],0.915,1.12,0.827,1
CN1CCC(Nc2nc(Nc3ccc(Oc4ccccc4)cc3)c3c(=O)[nH]cc(Br)c3n2)CC1,0.131,0.279,0.0286,0.0109
c1nc2c(NC3CCCCC3)nc(Nc3ccc(N4CCOCC4)cc3)nc2[nH]1 [Reversine],0.545,0.579,0.229,0.216
C=C1CC[C@H](O)C/C1=C/C=C1\CCC[C@]2(C)[C@@H]([C@H](C)/C=C/[C@H](C)C(C)C)CC[C@@H]12 [Vitamin D2],1.19,1.02,0.175,0.739
O=C1NC(=O)/C(=C/c2cccc(C(F)(F)F)c2)S1,0.748,0.945,0.687,0.786
COc1ccc2c(c1)CCC1C2CCC2(C)C(NCCCCCCN3C(=O)C=CC3=O)CCC12 (configuration not stated),0.849,0.972,0.942,0.781
C[C@H]1O[C@@H](n2cc(F)c(=O)[nH]c2=O)[C@H](O)[C@@H]1O [Doxifluridine],1.11,1.13,0.893,1.06
CCCCc1oc2ccccc2c1C(=O)c1cc(I)c(OCCN(CC)CC)c(I)c1 [Amiodarone HCl],0.996,1.07,0.736,0.965
CN(CCOc1ccc(NS(C)(=O)=O)cc1)CCc1ccc(NS(C)(=O)=O)cc1 [Dofetilide],0.999,0.981,0.838,0.933
CCCCc1oc2ccc(NS(C)(=O)=O)cc2c1C(=O)c1ccc(OCCCN(CCCC)CCCC)cc1 [Dronedarone HCl],0.712,0.919,0.0442,0.0545
CN(C)c1nc(N(C)C)nc(N(C)C)n1 [Altretamine],1.05,1.07,0.977,1.03
CNC(=O)c1ccccc1Oc1nc(Nc2cc(OC)c(OC)c(OC)c2)ncc1Br,0.847,0.94,0.581,0.589
CN(CC(=O)N(Cc1ccc(C2CCCCC2)cc1)c1ccc(C(=O)O)cc1)S(=O)(=O)c1c(F)c(F)c(F)c(F)c1F,0.435,0.661,0.042,0.0176
FC(F)(F)c1ccc(/C=C/c2nc(COc3ccc(CCCCn4ccnn4)cc3)co2)cc1 [Mubritinib (TAK 165)],0.716,0.534,0.545,0.517
O=C1CCC[C@@H]2[C@H]3CCC[N+]4([O-])CCC[C@@H](CN12)[C@@H]34 (some centres not stated) [Oxymatrine],0.927,1.15,0.812,1.1
CC1=CC(=O)NS(=O)(=O)O1 [Acesulfame Potassium],1.16,1.13,0.791,1.17
Cc1ccc(S(=O)(=O)/C=C/C#N)cc1,0.0925,0.0355,0.0225,0.01

Compound,fractional viability [1],fractional viability [2],fractional viability [3],fractional viability [4]
CC(C)(C)c1ccc(S(=O)(=O)/C=C/C#N)cc1,0.119,0.091,0.0418,0.0217
C/C=C1/[C@H](O[C@@H]2O[C@H](CO)[C@@H](O)[C@H](O)[C@H]2O)OC=C(C(=O)OC)[C@H]1CC(=O)OCCc1ccc(O)c(O)c1 [Oleuropein],0.773,0.978,0.843,0.774
CC[C@H](C)C[C@H](C)CCCCCCCCC(=O)N[C@H]1C[C@@H](O)[C@@H](NCCN)NC(=O)[C@@H]2[C@@H](O)CCN2C(=O)[C@H]([C@H](O)CCN)NC(=O)[C@H]([C@H](O)[C@@H](O)c2ccc(O)cc2)NC(=O)[C@@H]2C[C@@H](O)CN2C(=O)[C@H]([C@@H](C)O)NC1=O [Caspofungin Acetate],0.98,1.17,0.637,1.01
Cc1ncc(Cl)cc1NCc1ccc(C(=O)N[C@@H](CC2CCCC2)C(=O)NC2CC2)s1,0.845,0.992,0.838,0.778
CCOc1ccc(Cc2cc([C@@H]3O[C@H](SC)[C@@H](O)[C@H](O)[C@H]3O)ccc2Cl)cc1 [Sotagliflozin (LX4211)],0.825,1.02,0.592,0.694
COC(=O)C[C@H](NC(=O)[C@H](C)NC(=O)[C@@H](NC(=O)OCc1ccccc1)C(C)C)C(=O)CF,0.89,1.14,0.837,1.1
CNC(=O)c1ccccc1Nc1nc(Nc2ccc(N3CCOCC3)cc2OC)ncc1Cl,0.85,0.837,0.292,0.206
CCOc1cc(N2CCC(O)CC2)ccc1Nc1ncc2c(n1)N(C)c1ccccc1C(=O)N2C,0.651,0.842,0.539,0.531
COc1cc(N2CCC(N)CC2)ccc1Nc1ncc(Cl)c(-c2c[nH]c3ccccc23)n1,0.359,0.386,0.0459,0.0363
CN(N=O)C(=O)NC1C(O)OC(CO)C(O)C1O (configuration not stated) [Streptozotocin (STZ)],1.1,1.2,0.905,1.2
C/C(=N\NC(=O)c1cccc(S(=O)(=O)N2CCOCC2)c1)c1cc(Cl)ccc1O,0.348,0.356,0.242,0.136
COc1cc(-c2cc(-c3ccc(N4CCNCC4)cc3)cnc2C)cc(OC)c1OC,0.714,1.02,0.834,0.772
c1cc(-c2cnn3cc(-c4ccc(N5CCNCC5)cc4)cnc23)c2cccnc2c1,0.0431,0.069,0.0409,0.021
COc1ccc(-c2cnc3c(-c4cccc5ncccc45)cnn3c2)cc1,1.18,1.28,1.1,1.2
CNC(=O)c1cccc(-c2ccc3c(N4CCOC[C@@H]4C)nc(N4CCOC[C@@H]4C)nc3n2)c1,0.277,0.218,0.201,0.237
CCCCCCCc1ccc(CCc2cccc(O)c2C(=O)O)cc1,0.825,1.04,0.896,0.765
CCCCCCCCc1ccc(CCC(N)(CO)CO)cc1 [Fingolimod (FTY720) HCl],0.722,1.02,0.0372,0.0418
CCCCCCCCCCCCc1ccc(S(=O)(=O)Nc2nncs2)cc1,0.997,1.07,0.843,0.966

# — the supplement of paper PMC5919970
